# Bioassay records deposited in PubChem BioAssay by National Center for Advancing Translational Sciences (NCATS).
# A selection: hits, their analogues and other compounds. The true share with any hit is near 7.9%.
# HCMV antiviral = human cytomegalovirus inhibition; HFF cells, HCMV-luciferase reporter, 72 h; stronger effect = lower value; AID 1259415; activity change, negative = inhibition, % at 57.5 µM; actives 4.5% (n = 410,000); in the data active means activity change below about -60%; inconclusive means no clear call, values can overlap the other calls; inactive means above about -39%
#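 Screen run at 2 compound doses on HFFs infected with reporter HCMV, MOI 1 PFU/cell. Luciferase activity from cell lysates at 72 h post infection gave inhibition relative to buffer-only and Salinomycin wells.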
# Marburg entry inh = Marburg virus entry inhibition; AID 540276; actives 1.8% (n = 300,000); Potency, µM (top dose mostly 37.8 µM), without a hit: at the highest dose activity change, negative = inhibition, usual class: inhibitors; Marburg virus pseudotyped entry inhibition, cell reporter; calls by dose curve; tested in HEK293 cells; further: potency means the concentration at half of the fitted maximal effect
# HCV inh = inhibitors of hepatitis C virus infection | Huh7.5.1 HCVcc-Cre infection, luciferase reporter, 44 h | Potency, µM (titrated, usually from 41.8 µM), for the others: top-dose activity change, negative = inhibition, actives largely listed as inhibitors | actives 3.4% (n = 340,000); active means well fitted inhibition curve with a large enough effect; inconclusive means small, poorly fitted or top-dose-only effect, or another doubt; inactive means no such curve, though single readings can be large or run the other way; further: potency means the concentration at half of the fitted maximal effect
#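 Luciferase read-out (15 sec integration) after a 15 min room-temperature substrate step quantifies HCVcc-Cre infection. Cells, 1,000 per well, had compound added 4 h post-plating, then virus at ~0.5 moi, and were cultured 44 h.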
# LASV entry inh = inhibitors of Lassa virus binding or cell entry; Potency, µM (titrated, usually from 37.9 µM), for the others: top-dose activity change, negative = inhibition, usual class: inhibitors; actives 1.2% (n = 300,000); Lassa virus pseudotype entry inhibition, cell reporter; AID 540256; calls by dose curve; tested in HEK293 cells; further: potency means the concentration at half of the fitted maximal effect; nearly all actives have a fitted effect of over 50% in size
# FMDV antiviral = blocks foot and mouth disease virus | FMDV antiviral cell-based qHTS | Potency, µM (top dose mostly 57.9 µM), inactives show top-dose activity change, negative = inhibition, actives largely listed as inhibitors | actives 1.2% (n = 410,000); calls by dose curve; tested in HEK293T cells; further: read-out not given here; potency means the concentration at half of the fitted maximal effect; nearly all actives have a fitted effect of over 45% in size
# * hit, by the source's call; ? = inconclusive; · = not tested or not shown; ! = a repeat was not active; [ ] = another dose, or the depositor's remark. On the % scale 0 is the no-effect control and ±100 the full control effect.
SMILES,HCMV antiviral,Marburg entry inh,HCV inh,LASV entry inh,FMDV antiviral
C=C1C(=O)O[C@@H]2[C@H]1CC[C@H](C)[C@]1(O)CCC(=O)[C@@]21C,-68*,·,?,·,-21%
Cc1cccc(NC(=O)CSc2nc3ccc(NC(=O)c4ccco4)cc3s2)c1,?,?,·,-7%[46.1 µM],25µM*
COc1cc(C(=O)N2CCN(CC(O)COc3ccccc3)CC2)cc(OC)c1OC (stereo not drawn),40,10%,14%,2%,12%
Cc1cccc(C)c1NC(=O)c1ccc(-c2ccc(Cl)cc2Cl)o1,-72*,10µM*,?,?,-24%
CCOC(=O)C1CCN(C(=O)CCCCn2c(=O)[nH]c3ccccc3c2=O)CC1,-79*,0%,-10%,-29%,-2%
O=C(Nc1nc2n(n1)C(c1ccccc1)C=C(c1ccccc1)N2)c1ccc(Cl)c([N+](=O)[O-])c1 (stereo not drawn),?,?,·,?,-22%
CCN(CC)c1ccc(C(=O)NCc2ccc3c(c2)CCN3C(=O)c2ccccc2)cc1,-14,·,·,-6%[46.1 µM],-29%
COC(=O)c1ccc(C2c3c(oc4ccccc4c3=O)C(=O)N2c2nc(C)c(C(=O)OC)s2)cc1 (stereo not drawn),-13,9%[46.1 µM],·,2%[46.1 µM],-5%
C[C@H]1CC[C@@]2(C)[C@@H](CC[C@@H]3[C@@H]2CC[C@]2(C)[C@@H](O)CC[C@@H]32)C1,-100*,·,14%,·,-18%
COC(=O)c1ccc(Cl)cc1NC(=O)N(Cc1ccc(C)o1)C1CCN(C(C)=O)CC1,3,·,·,0%[46.1 µM],-19%
Cc1[nH]c2ccccc2c1C(=O)CCl,?,·,?,·,25µM*
CC(C)c1ccc(NC(=O)Nc2nc(C(N)COCc3ccccc3)cs2)cc1 (stereo not drawn),-95*,·,·,·,0%
COc1ccccc1NC(=O)c1cc(-c2cc(OC)c(OC)c(OC)c2)nc2ccccc12,-6,3.2µM*,?,?,-22%
Cc1cc(=O)oc2c3c(cc(OCC(=O)NCc4ccccc4)c12)OC(C)(C)CC3,57,·,5.6µM*,·,-28%
OC(c1ccccc1)c1nc2ccccc2n1Cc1c(F)cccc1Cl (stereo not drawn),-11,2%[46.1 µM],·,8%[46.1 µM],-19%
COc1ccc(OC)c(NC(=O)c2cc(-c3cc(C)cc(C)c3O)n[nH]2)c1,-68*,?,4µM*,-19%,2%
CCc1cccc(C)c1NC(=O)c1cn2c3c(ccc(Cl)c3c1=O)OC(C)C2 (stereo not drawn),-7,·,·,7%[46.1 µM],-1%
COc1cccc(NC(=O)C2(C)CCN2Cc2ccccc2OC(F)F)c1 (stereo not drawn),?,·,·,·,-26%
CCN(CC)CCCNC(=O)c1oc2ccc(S(=O)(=O)N3CC(C)CC(C)C3)cc2c1C (stereo not drawn),-98*,10µM*,22µM*,?,15%
Cc1ccc(NC(=O)CSc2nc3ccc(NC(=O)c4cccs4)cc3s2)c(C)c1,11,?,·,-10%[46.1 µM],16%
CCc1nc2c(cnn2-c2ccc(Cl)cc2)c(=O)n1-c1ccc(OC)cc1,-37,?,11µM*,?,?
CCN(CC)S(=O)(=O)c1cc(NC(=O)Cc2n[nH]c(=O)c3ccccc23)ccc1C,?,?,?,?,0%
COc1ccc(-n2c(-c3ccco3)nc3c(cnn3-c3ccc(C)cc3)c2=O)cc1,-5,1%[46.1 µM],?,?,40µM*!
O=C(c1ccc(Br)s1)N1CCN(c2ccccn2)CC1,-2,15%,6%,3%,-1%
C(=C\c1ccccc1)/CN1CCN(C(CCc2ccccc2)c2nnnn2-c2ccc3c(c2)OCCO3)CC1 (stereo not drawn),-9,·,·,·,-9%
SMILES,HCMV antiviral,Marburg entry inh,HCV inh,LASV entry inh,FMDV antiviral
COc1ccc(-[n+]2c(-c3ccccc3)cc(-c3ccccc3)cc2-c2ccccc2)cc1,-97*,·,?,·,3.2µM*
COc1ccc(NS(=O)(=O)c2ccc(C)c(C(=O)N(C)Cc3ccc(C)cc3)c2)cc1,?,?,-10%,11µM*,1%
CCNC(=O)c1c(C)oc2ncn(C)c(=O)c12,10,·,·,3%[46.1 µM],0%
CCCCCC(=O)N1C[C@@H](n2cc(COC(=O)c3ccccc3)nn2)[C@H](O)C[C@H]1c1ccccc1,·,·,·,3%[46.1 µM],·
CN(C)C=Nc1ncc2c3ccccc3n(Cc3ccccc3)c2c1C#N,-28,3%,0%,-2%,-14%
COc1ccc(N2CCN(C(=O)c3cccc(NC(=O)c4nsc5ccccc45)c3)CC2)cc1,33,·,·,-28%[46.1 µM],6%
C[C@]12CCC3C(CC[C@H]4C[C@@H](O)CC[C@]34C)[C@H]1CC[C@H]2O (stereo partly drawn),-20,8%[46.1 µM],-5%,2%[46.1 µM],-26%
CN(C)C=Nc1ncc2c3ccccc3n(CCN(C)C)c2c1C#N,-98*,11µM*,-6%,-19%,1%
CC(C)c1ccc(NC(=O)c2ccc(NS(C)(=O)=O)cc2)cc1,-5,?,6.3µM*,-9%,-6%
COc1ccc2[nH]cc(/C=C/C(=O)c3ccccc3)c2c1,3,?,10µM*,?,60%
Cc1oc(-c2ccc(Cl)cc2)nc1CN1CCCC(C(=O)NCCCN2CCOCC2)C1 (stereo not drawn),?,?,6.3µM*,?,0%
Cc1ccc(N2CCN(CC(O)COc3cccc(C)c3)CC2)cc1 (stereo not drawn),-62*,·,-5%,·,-1%
Cc1ccc(NC(=O)COc2ccccc2)cc1S(=O)(=O)N1CCCCCC1,16,?,?,?,28µM*
C[C@@H](C(=O)Nc1ccc2ccccc2c1)[C@@H]1C[C@@]1(C)[C@@H](NC(=O)c1ccccc1)c1ccccc1,15,-29%,4%[8.37 µM],1%,1%
c1ccc(Oc2nc(NC3CCCCC3)c3[nH]cnc3n2)cc1,·,·,·,·,-8%
COc1cccc(CN2CCC2(C)C(=O)Nc2cccc(Oc3ccccc3)c2)c1OC (stereo not drawn),-61*,·,·,·,-28%
COc1ccc2c(c1)c1c(c(=O)n(-c3cccc(Cl)c3)c(=O)n1C)n2C,3,·,·,-9%[46.1 µM],-14%
COc1ccc(C(c2nnnn2-c2ccc3c(c2)OCCO3)N2CCC(n3c(=O)[nH]c4ccccc43)CC2)cc1 (stereo not drawn),?,·,·,·,-9%
COC(=O)c1ccccc1NC(=O)CCCOc1cc(=O)n(C)c2ccccc12,-99*,·,·,·,-24%
CCCCCNC(=O)C1(C)CCc2nc3cc(C)c(C)cc3n21 (stereo not drawn),-11,·,·,·,·
COc1ccc(NS(=O)(=O)c2cccc(C(=O)N3CCN(S(=O)(=O)c4ccccc4)CC3)c2)cc1,17,·,10µM*,·,?
Cc1cc(C)n2nc(C(=O)NCC3Cc4cccc(-c5ccc(S(C)(=O)=O)cc5)c4O3)cc2n1 (stereo not drawn),·,·,·,·,34%
C=CCOC(=O)C(C(=O)CC)[C@@H](NC(=O)OC)c1ccc(F)cc1 (stereo partly drawn),·,-25%[14.2 µM],·,·,·
Cc1c(Cl)cccc1NC(=O)CCCn1nc(C)c2sc3ccccc3c2c1=O,28,-7%[46.1 µM],·,-4%[46.1 µM],-17%
O=c1cccc2c1c1cc[nH]c3ccc(=O)n2c31,-70*,·,?,·,-22%
O=C1CSc2ccc(S(=O)(=O)NCc3ccccc3Cl)cc2N1,-60*,·,-15%,·,77%
CC(=O)/C(=C\Nc1ccc(OCc2ccccc2)cc1)c1ccccc1,0,-7%,-11%,-22%,-2%
Cc1ccc(-n2ncc3c(NCc4cccnc4)ncnc32)c(C)c1,?,?,10µM*!,?,?
